According to PubChem BioAssay (NCATS):
Results filed as inconclusive are left out. The source made the active and inactive calls. Unless noted, calls follow the shape of the dose curve; as a rule, active = well fitted curve in the direction sought with a large enough effect; inconclusive = small, poorly fitted or top-dose-only effect, or another doubt; inactive = no such curve, though single readings can be large; an effect the other way counts as inactive or inconclusive.

Columns and labels:
[1] = target: Mitogen-activated protein kinase 10 (Mus musculus) (UniProt Q61831); assay: JNK3 AlphaScreen Assay (AID 530; active = well fitted curve in either direction with a large enough effect, not every such curve was filed as active;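 also: kinase came from lysate of stimulated human HepG2 cells; signal reports phosphorylation of biotinylated GST-cJun 1-79 at Ser73 with 10 µM ATP; series mostly up to about 57 µM; % is scaled to controls: 0 for no effect and ±100 for the full control effect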)
Outline: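 Inhibitors reduce antibody binding to phosphorylated biotin-cJun, lowering AlphaScreen luminescence. Lysates from HepG2 cells pre-activated by IL-1beta plus TNF-alpha supplied JNK3; compounds were titrated.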

[2] = Viability counterscreen for antagonist of constitutive androstane receptor (CAR) against the NCATS DSHEA and TCM libraries (AID 1794837);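 also: compound exposure lasted 24 h before viability reading; 0% is about no effect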
Outline: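 Cells: HepG2 line carrying CYP2B6 reporter and hCAR, seeded and attached 5 h. Then pin-transferred test substances plus agonist CITCO at 48 uM final; 24 h incubation; fluorogenic viability reagent, 1 h.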

[3] = Viability counterscreen for agonist of constitutive androstane receptor (CAR) against the NCATS DSHEA and TCM libraries (AID 1794838);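 also: HepG2 cells with CYP2B6 reporter and hCAR plus 0.75 µM PK11195 antagonist; 0% is about no effect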
Outline: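 Cell health was measured as CellTiter-Fluor signal in HepG2-CYP2B6-hCAR cells treated for 24 h with substances alongside the hCAR antagonist PK11195 (0.75 uM final).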

[4] = target: Nuclear receptor subfamily 1 group I member 3 (Homo sapiens) (UniProt Q14994); assay: Primary qHTS for agonist of constitutive androstane receptor (CAR) against the NCATS DSHEA and TCM libraries (AID 1794839); also: potency is read from the fitted curve at half-maximal effect
Outline: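 qHTS, agonist mode: HepG2-CYP2B6-hCAR, 2,500 cells/well, 5 h attach; cpds + PK11195 0.75 µM final; 24 h, 37 °C, 5% CO2. Readouts: CellTiter-Fluor (405/540 nm), then ONE-Glo luminescence.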

[5] = HepG2 viability counterscreen (readout 2: ATP content) against the NCATS DSHEA and TCM libraries (AID 1794840); also: 0% is about no effect
Outline: (§1)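 Same wells read twice: first fluorescence from cleaved GF-AFC substrate (25 uM final, 30 min, 37C) for live-cell protease, then CellTiter-Glo luminescence after 30 min at room temperature for ATP. HepG2 cells were exposed ~24 h to substances.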

[6] = HepG2 viability counterscreen (readout 1: protease activity) against the NCATS DSHEA and TCM libraries (AID 1794841);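 also: cells exposed to compounds for about 24 h before the protease read; 0% is about no effect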
Outline: as §1

[7] = target: Cytochrome P450 3A4 (Homo sapiens) (UniProt P08684); assay: qHTS for inhibitors of CYP3A4 against the NCATS DSHEA and TCM libraries (AID 1919971); also: potency is read from the fitted curve at half-maximal effect
Outline: (§2)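 Luminescent P450-Glo format: compounds preincubated 15 min with enzyme and luciferin substrate, reaction run 30-45 min after NADPH regeneration solution. Intraplate controls: ketoconazole for CYP3A4 and CYP2C19, sulfaphenazole for CYP2C9.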

[8] = target: Cytochrome P450 2D6 (Homo sapiens) (UniProt P10635); assay: qHTS for inhibitors of CYP2D6 against the NCATS DSHEA and TCM libraries (AID 1919972); also: % is scaled to controls: 0 for no effect and ±100 for the full control effect
Outline: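 Luminescent P450-Glo read-out of CYP2D6 turnover of a luciferin substrate after NADPH-driven reaction of 30-45 min at room temperature. Compounds were first preincubated 15 min with enzyme at titrated concentrations; quinidine was the intraplate control.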

[9] = KB-3-1 P-gp reporter qHTS against the NCATS DSHEA and TCM libraries (AID 1919975); also: 0% is about no effect
Outline: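 KB-3-1 parental line, 1536-well qHTS: cells seeded, ~4 h attachment, pintool compound addition, ~72 h at 37C, then CellTiter-Glo, 30 min RT, luminescence. Concentration-response format.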

[10] = target: Nuclear receptor subfamily 1 group I member 2 (Homo sapiens) (UniProt O75469); assay: Dual reporter qHTS for antagonist of Pregnane X Receptor (hPXR) against the NCATS DSHEA and TCM libraries: Luminescence Readout (AID 1920060); also: 0% is about no effect
Outline: (§3)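 Rifampicin-stimulated (2 uM final) hPXR-luciferase HepG2 cells were treated for 24 h with DSNP/TCM substances. Viability came from CellTiter-Fluor fluorescence, reporter activity from ONE-Glo luminescence.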

[11] = Dual reporter qHTS for antagonist of Pregnane X Receptor (hPXR) against the NCATS DSHEA and TCM libraries: Fluorescence Readout (AID 1920061); also: 0% is about no effect
Outline: as §3

[12] = target: Cytochrome P450 2C19 (Homo sapiens) (UniProt P33261); assay: qHTS for inhibitors of CYP2C19 against the NCATS DSHEA and TCM libraries (AID 1919974);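 also: luminescence from luciferin released by CYP2C19 oxidation of a pro-luciferin substrate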; also: potency is read from the fitted curve at half-maximal effect
Outline: as §2

[13] = qHTS Counterscreen for compound interference against the NCATS DSHEA and TCM libraries (AID 1919978); conditions: firefly luciferase detection reagent interference, luminescence;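 also: compounds preincubated with 1 µM D-luciferin or buffer before detection reagent; % of control where 0% means no effect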
Outline: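 Compounds, titrated from 19.5 nM to 39.8 uM final, were pinned onto 1 uM D-luciferin or plain 100 mM potassium phosphate. After 15 min at room temperature, luciferin detection reagent was added for 30 min before the luminescence read.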

[14] = Dual reporter qHTS for agonist of Pregnane X Receptor (hPXR) against the NCATS DSHEA and TCM libraries: Fluorescence readout (AID 1920058); also: 0% is about no effect
Outline: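 hPXR-Luc HepG2 cells, 2000/well in charcoal-stripped serum, attached 5 h, dosed for ~24 h at 37 °C. Fluorescence read is CellTiter-Fluor viability (Ex/Em 405/540 nm); rifampicin positive, tetraoctyl ammonium bromide (92 µM) cytotoxicity controls.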

[15] = target: Nuclear receptor subfamily 1 group I member 2 (Homo sapiens) (UniProt O75469); assay: Dual reporter qHTS for agonist of Pregnane X Receptor (hPXR) against the NCATS DSHEA and TCM libraries: Luminescence readout (AID 1920059); also: 0% is about no effect
Outline: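 hPXR-LucHepG2 cells in phenol red-free DMEM with 5% charcoal-stripped FBS, 2000 cells/well, attached 5 h, then exposed 24 h at 37C to compounds; rifampicin as positive agonist control (2.8 nM–92 uM). Luciferase luminescence read.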

Chain of Cytochrome P450 2C19 (Homo sapiens) (P33261 whole entry, looked up): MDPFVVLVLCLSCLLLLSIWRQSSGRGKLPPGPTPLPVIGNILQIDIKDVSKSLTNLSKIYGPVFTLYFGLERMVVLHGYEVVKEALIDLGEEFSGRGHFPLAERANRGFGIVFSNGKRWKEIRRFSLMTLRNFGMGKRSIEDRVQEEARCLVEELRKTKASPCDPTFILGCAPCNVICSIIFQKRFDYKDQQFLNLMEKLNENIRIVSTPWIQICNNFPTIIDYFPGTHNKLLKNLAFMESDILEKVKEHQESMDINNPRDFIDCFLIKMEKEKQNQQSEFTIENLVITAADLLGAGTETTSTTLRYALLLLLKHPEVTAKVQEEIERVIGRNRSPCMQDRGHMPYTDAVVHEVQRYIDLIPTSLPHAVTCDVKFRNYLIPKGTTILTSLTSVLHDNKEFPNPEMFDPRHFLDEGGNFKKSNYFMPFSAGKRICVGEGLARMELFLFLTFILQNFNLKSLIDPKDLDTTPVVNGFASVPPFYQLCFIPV
Chain of Nuclear receptor subfamily 1 group I member 2 (Homo sapiens) (O75469 whole entry, looked up): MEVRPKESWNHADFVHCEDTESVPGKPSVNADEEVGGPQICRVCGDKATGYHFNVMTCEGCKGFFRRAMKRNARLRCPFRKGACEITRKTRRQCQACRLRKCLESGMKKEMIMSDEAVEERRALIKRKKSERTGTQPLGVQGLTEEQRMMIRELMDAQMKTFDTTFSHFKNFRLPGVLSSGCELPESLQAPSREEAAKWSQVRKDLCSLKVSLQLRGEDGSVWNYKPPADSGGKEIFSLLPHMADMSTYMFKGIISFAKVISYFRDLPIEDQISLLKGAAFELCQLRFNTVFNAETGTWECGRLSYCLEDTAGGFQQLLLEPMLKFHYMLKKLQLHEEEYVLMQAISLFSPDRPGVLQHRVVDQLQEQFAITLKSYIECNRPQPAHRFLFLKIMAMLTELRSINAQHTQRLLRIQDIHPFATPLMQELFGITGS
Chain of Cytochrome P450 3A4 (Homo sapiens) (P08684 whole entry, looked up): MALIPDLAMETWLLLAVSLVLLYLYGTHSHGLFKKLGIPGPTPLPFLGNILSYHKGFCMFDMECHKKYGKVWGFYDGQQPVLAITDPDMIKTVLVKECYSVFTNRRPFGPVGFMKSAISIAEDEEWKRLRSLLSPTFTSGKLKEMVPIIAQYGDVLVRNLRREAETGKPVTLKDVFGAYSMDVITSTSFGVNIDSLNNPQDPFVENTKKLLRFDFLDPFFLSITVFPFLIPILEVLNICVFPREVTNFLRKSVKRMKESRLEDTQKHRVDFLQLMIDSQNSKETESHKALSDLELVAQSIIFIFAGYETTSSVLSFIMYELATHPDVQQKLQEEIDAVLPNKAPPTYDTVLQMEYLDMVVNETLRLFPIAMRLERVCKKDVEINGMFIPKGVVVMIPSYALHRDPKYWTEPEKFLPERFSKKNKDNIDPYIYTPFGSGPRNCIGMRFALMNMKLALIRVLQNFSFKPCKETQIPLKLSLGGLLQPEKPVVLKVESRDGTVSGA
Chain of Cytochrome P450 2D6 (Homo sapiens) (P10635 whole entry, looked up): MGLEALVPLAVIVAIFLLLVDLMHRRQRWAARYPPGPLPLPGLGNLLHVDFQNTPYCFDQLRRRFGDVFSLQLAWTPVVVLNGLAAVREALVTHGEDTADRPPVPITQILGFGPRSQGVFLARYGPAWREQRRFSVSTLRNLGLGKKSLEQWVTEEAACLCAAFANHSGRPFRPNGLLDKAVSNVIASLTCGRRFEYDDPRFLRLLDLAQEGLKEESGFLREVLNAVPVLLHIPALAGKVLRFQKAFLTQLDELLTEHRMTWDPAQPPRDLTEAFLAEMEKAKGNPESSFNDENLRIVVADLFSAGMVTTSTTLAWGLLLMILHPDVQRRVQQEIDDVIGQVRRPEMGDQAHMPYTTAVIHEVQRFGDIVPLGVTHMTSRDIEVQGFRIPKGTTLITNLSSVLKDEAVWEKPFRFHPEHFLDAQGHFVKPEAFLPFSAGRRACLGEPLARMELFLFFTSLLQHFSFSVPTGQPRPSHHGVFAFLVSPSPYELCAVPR
Chain of Nuclear receptor subfamily 1 group I member 3 (Homo sapiens) (Q14994 whole entry, looked up): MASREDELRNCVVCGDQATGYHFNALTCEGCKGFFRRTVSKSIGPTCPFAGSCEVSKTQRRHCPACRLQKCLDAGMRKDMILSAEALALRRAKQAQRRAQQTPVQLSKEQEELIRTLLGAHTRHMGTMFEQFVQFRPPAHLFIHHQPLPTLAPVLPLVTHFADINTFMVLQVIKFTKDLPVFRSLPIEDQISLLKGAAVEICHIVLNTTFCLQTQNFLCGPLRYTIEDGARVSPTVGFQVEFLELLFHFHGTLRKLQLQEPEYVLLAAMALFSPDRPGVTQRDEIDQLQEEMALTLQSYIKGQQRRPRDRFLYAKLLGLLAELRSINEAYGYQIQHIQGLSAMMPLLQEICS

COc1ccc(/C=C/c2cc(OC)cc(=O)o2)cc1
inactive: Potency [1] | outcome [2] | outcome [3] | outcome [5] | outcome [6] | Potency [7] | Potency [8] | outcome [9] | outcome [10] | outcome [11]
active: Potency [4] 14.1 µM

CC1(C)C2CCC1(C)C(O)C2 (configuration not stated)
inactive: outcome [2] | outcome [3] | Potency [4] | outcome [5] | outcome [6] | Potency [7] | Potency [8] | Potency [12] | outcome [9] | max response [13] 1.58% | outcome [14] | Potency [15] | outcome [10] | outcome [11]

O=Cc1ccccc1O
inactive: outcome [2] | outcome [3] | Potency [4] | outcome [5] | outcome [6] | Potency [7] | Potency [8] | Potency [12] | outcome [9] | max response [13] 1.96% | outcome [14] | Potency [15] | outcome [10] | outcome [11]

CN(CC(=O)O)C(=N)N
inactive: outcome [2] | outcome [3] | Potency [4] | outcome [5] | outcome [6] | Potency [7] | Potency [8] | Potency [12] | outcome [9] | max response [13] -1.47% | outcome [14] | Potency [15] | outcome [10] | outcome [11]

O=C(O)[C@H]1O[C@@H](Oc2c(-c3ccc(O)c(O)c3)oc3cc(O)cc(O)c3c2=O)[C@H](O)[C@@H](O)[C@@H]1O
active: Potency [12] 3.98 µM
inactive: outcome [2] | outcome [3] | Potency [4] | outcome [5] | outcome [6] | Potency [8] | outcome [9] | max response [13] 3.23% | Potency [15] | outcome [10] | outcome [11]

C=C/C(C)=C/C/C=C(\C)CCC=C(C)C
active: Potency [7] 28.2 µM | Potency [12] 31.6 µM
inactive: outcome [2] | outcome [3] | Potency [4] | outcome [5] | outcome [6] | Potency [8] | outcome [9] | outcome [10] | outcome [11]

CCCCC/C=C/C/C=C/CCCCCCCC(=O)O
inactive: outcome [6] | outcome [9] | max response [13] 0.865% | Potency [15] | outcome [10] | outcome [11]
active: Potency [7] 22.4 µM | Potency [12] 22.4 µM

CCCCCCCCCCCCCC(=O)O
inactive: outcome [2] | outcome [3] | Potency [4] | outcome [6] | Potency [7] | Potency [8] | Potency [12] | outcome [9] | max response [13] -1.78% | Potency [15] | outcome [10] | outcome [11]

C=C(C)C1CC=C(C)C(O)C1 (configuration not stated)
inactive: Potency [1] | outcome [2] | outcome [3] | Potency [4] | outcome [6] | Potency [7] | Potency [8] | outcome [9] | outcome [14] | Potency [15] | outcome [10] | outcome [11]

CC1=C2[C@H]([C@@H](C)CC[C@@H]2/C=C(\C)C(=O)O)[C@@H](O)C1
inactive: outcome [2] | outcome [3] | outcome [5] | outcome [6] | outcome [9] | outcome [14] | outcome [10] | outcome [11]

CC(=O)OC/C=C/c1ccccc1
inactive: outcome [2] | outcome [3] | Potency [4] | outcome [6] | Potency [7] | Potency [8] | outcome [9] | outcome [14] | Potency [15] | outcome [10] | outcome [11]
